Measured values reported in PubChem BioAssay (NCI).
The panel holds about 83,000 compounds, 20% with a hit somewhere; the sample as a whole holds those more often.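 Activity criterion: percent growth below 10, measured after cells in 96-well plates were exposed to a single compound concentration for 48 hours.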 Values without a mark were called inactive. The source made the active and inactive calls.

How the values were obtained:
Assay in all cases: NCI-60 one-dose screen, 48 h (100 = growth as untreated, 0 = no growth, -100 = all killed)
Details in all cases: 10 µM unless noted
DU-145 prostate = test system: DU-145 prostate
K-562 leukemia = test system: K-562 leukemia
MALME-3M melanoma = test system: MALME-3M melanoma
MDA-MB-231 breast = test system: MDA-MB-231 breast
RXF 393 renal = test system: RXF 393 renal
SF-268 CNS = test system: SF-268 CNS
SF-295 CNS = test system: SF-295 CNS
SF-539 CNS = test system: SF-539 CNS
UACC-257 melanoma = test system: UACC-257 melanoma
M14 melanoma = test system: M14 melanoma
HCT-15 colon = test system: HCT-15 colon
HT29 colon = test system: HT29 colon
SNB-75 CNS = test system: SNB-75 CNS
SNB-19 CNS = test system: SNB-19 CNS
U251 CNS = test system: U251 CNS
PC-3 prostate = test system: PC-3 prostate
SK-MEL-5 melanoma = test system: SK-MEL-5 melanoma
UACC-62 melanoma = test system: UACC-62 melanoma
LOX IMVI melanoma = test system: LOX IMVI melanoma
SK-MEL-28 melanoma = test system: SK-MEL-28 melanoma

Compound	growth (DU-145 prostate)	growth (K-562 leukemia)	growth (MALME-3M melanoma)	growth (MDA-MB-231 breast)	growth (RXF 393 renal)	growth (SF-268 CNS)	growth (SF-295 CNS)	growth (SF-539 CNS)	growth (UACC-257 melanoma)	growth (M14 melanoma)	growth (HCT-15 colon)	growth (HT29 colon)	growth (SNB-75 CNS)	growth (SNB-19 CNS)	growth (U251 CNS)	growth (PC-3 prostate)	growth (SK-MEL-5 melanoma)	growth (UACC-62 melanoma)	growth (LOX IMVI melanoma)	growth (SK-MEL-28 melanoma)
O=C(c1ccccc1)[C@@H](c1ccccc1)[C@]1(O)C(=O)Nc2ccccc21	103%	102%	98.2%	88.4%	98.6%	84.9%	95.8%	95.3%	96.8%	95.5%	100%	101%	83.7%	94.1%	101%	90.7%	92.1%	85.9%	91.1%	96.2%
CC1OC(C(=O)N2CCN(CCO)CC2)CC1COC1CCCCC1 (stereo not given)	105% [50 µM]	91.6% [50 µM]	88.2% [50 µM]	94.5% [50 µM]	102% [50 µM]	97.2% [50 µM]	102% [50 µM]	97.8% [50 µM]	98% [50 µM]	100% [50 µM]	102% [50 µM]	106% [50 µM]	88.3% [50 µM]	93.9% [50 µM]	99.4% [50 µM]	92.3% [50 µM]	95.8% [50 µM]	87.7% [50 µM]	96.4% [50 µM]	106% [50 µM]
Oc1c(Cl)cc(Cl)c2ccc(CN3CCNCC3)nc12	50.8%	19%	67.9%	59.3%	60.3%	39.9%	39.4%	58.3%	70.9%	47.7%	19.5%	105%	45.9%	41.9%	26.8%	40.3%	42.8%	33.3%	45.3%	62.3%
O=C1NC(=O)C(=Cc2cc(-c3ccc(Cl)cc3)n(-c3ccccc3)n2)C(=O)N1	105%	90.6%	99.2%	99.8%	86%	105%	93.8%	96.5%	101%	93.1%	89.4%	112%	92.4%	87.3%	96.7%	100%	96.6%	90.5%	104%	98.5%
O=C1CCC(C(=O)N/N=C/c2ccc([N+](=O)[O-])cc2)N1 (stereo not given)	103%	103%	101%	109%	111%	96.7%	99.7%	93.7%	106%	104%	98.9%	104%	75.4%	99.9%	102%	95.3%	104%	100%	91.9%	111%
CC/C(=C(/c1ccc(Cl)cc1)c1ccc(OCCN(CC)CC)cc1)c1ccc(OC)cc1	74.4%	-18% (active)	68.2%	71.8%	45%	79.3%	36.9%	62.3%	64.9%	34.5%	16.7%	-3.6% (active)	97.2%	69.5%	33.5%	33.9%	46.1%	72.8%	42.3%	56%
CCC(=C(c1ccc(OCCN(CC)CC)cc1)c1ccc(OCCN(CC)CC)cc1)c1ccc(Cl)cc1	-19.7% (active)	0.499% (active)	-81.4% (active)	-81.7% (active)	-54.3% (active)	-4.01% (active)	-68.5% (active)	-90.3% (active)	-65% (active)	-79% (active)	-81% (active)	-68% (active)	-73.6% (active)	-56.1% (active)	-87.8% (active)	-50.7% (active)	-98.2% (active)	-68.3% (active)	-87% (active)	-86.9% (active)
COC(=O)[C@H]1Cc2c([nH]c3ccccc23)[C@H](c2ccc3c(c2)OCO3)N1	101%	99.3%	99.8%	98.5%	109%	96.3%	99.8%	92.8%	107%	108%	100%	106%	74.8%	96.4%	96.8%	93.2%	101%	88.1%	93.6%	108%
